HCV inh = blocks hepatitis C virus; Huh7.5.1 HCVcc-Cre infection, luciferase reporter, 44 h; Potency, µM (highest dose often 41.8 µM), without a hit: at the top dose activity change, negative = inhibition, most hits filed as inhibitors; 340,000 tested, 3.4% active; AID 651820; also: potency is read from the fitted curve at half-maximal effect; % is scaled to controls: 0 for no effect and ±100 for the full control effect
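Luciferase read-out (15 sec integration) after a 15 min room-temperature substrate step quantifies HCVcc-Cre infection. Cells, 1,000 per well, had compound added 4 h post-plating, then virus at ~0.5 moi, and were cultured 44 h.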
Pf growth 96h = P. falciparum growth inhibition at 96 hours | P. falciparum luciferase reporter growth, 96 h | Potency, µM (series often up to 28.7 µM), inactives show top-dose activity change, negative = inhibition, actives largely listed as inhibitors | 320,000 tested, 6.9% active; also: potency is read from the fitted curve at half-maximal effect; % is scaled to controls: 0 for no effect and ±100 for the full control effect
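Erythrocytes infected with luciferase-expressing P. falciparum were dispensed at 2% hematocrit and 0.05% parasitemia (final), then incubated with compounds 96 hours at 37 C in 5% CO2. Luminescence after detection reagent addition reported growth.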
HCMV inh = inhibitors of human cytomegalovirus | activity change, negative = inhibition, % at 57.5 µM | HFF cells, HCMV-luciferase reporter, 72 h; active compounds read low | AID 1259415 | 410,000 tested, 4.5% active; in the data active = activity change below about -60%; inconclusive = no clear call, values can overlap the other calls; inactive = above about -39%; also: % is scaled to controls: 0 for no effect and ±100 for the full control effect
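HFF cells seeded 16 h at 37C, treated with compounds, infected with luciferase-reporter HCMV at MOI 1 PFU/cell; luciferase read at 72 h post infection, normalized to buffer-only and Salinomycin controls.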
Cycloheximide cs = affects cycloheximide protein synthesis inhibition readout, counter-screen; max response, %; 300,000 tested, 12% active; cell reporter, cycloheximide protein synthesis inhibition counterscreen; in the data active = max response mostly above about 13%, no sharp cut-off; inactive = mostly below about 14%; also: read at 38.3 µM for the half of the compounds with a filed dose; 0% is about no effect
Pf growth 48h = P. falciparum growth inhibition at 48 hours (one generation). P. falciparum luciferase growth in erythrocytes, 48 h. AID 504832. Potency, µM (series often up to 28.7 µM), for the others: at the top dose activity change, negative = inhibition, actives largely listed as inhibitors. 310,000 tested, 5.9% active; also: potency is read from the fitted curve at half-maximal effect; % is scaled to controls: 0 for no effect and ±100 for the full control effect
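Here the parasites carry a stable luciferase gene and grow inside erythrocytes in Albumax-based RPMI medium with compound for one erythrocytic cycle. Activity is scored as loss of luminescent signal.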
Shiga toxin inh = blocks Shiga toxin action in Vero cells | 290,000 tested, 9.2% active | AID 2315 | Vero cells, Shiga toxin protein synthesis inhibition reporter | inhibition, % at 38.7 µM; in the data active = inhibition mostly above about 28%, no sharp cut-off; inactive = mostly below about 43%; also: 0% is about no effect
* hit, by the source's call; i = inactive; ? = inconclusive; · = not tested or not shown; [ ] = another dose, or the depositor's remark. The list is not random: actives were taken first. Their share in the collection is about 21%. Unless noted, calls follow the shape of the dose curve; as a rule, active = well fitted inhibition curve with a large enough effect; inconclusive = small, poorly fitted or top-dose-only effect, or another doubt; inactive = no such curve, though single readings can be large or run the other way.

SMILES | HCV inh | Pf growth 96h | HCMV inh | Cycloheximide cs | Pf growth 48h | Shiga toxin inh
Brc1cc2c(cc1/C=N/Nc1nc(N3CCCC3)nc(N3CCOCC3)n1)OCO2 | 2.8µM* | ? | -14 | 3 | ? | -22
COC(=O)C1=C(c2ccc(F)cc2OCc2ccccc2)C[C@@H]2CC[C@H]1N2C(=O)NCc1ccccc1Cl | ? | 4.1µM* | -63* | · | 5.2µM* | ·
Cc1cc(C)c(NC(=O)C(C)n2c(=O)cc(-c3ccccc3)c3c(C)nn(C)c32)c(C)c1 (stereo not given) | · | · | 13 | · | · | ·
O=S(=O)(Nc1ccc(-c2ccc(N3CCCCC3)nn2)cc1)c1ccc(OC(F)(F)F)cc1 | · | · | 23 | · | · | ·
CCc1ccc(S(=O)(=O)c2cn(Cc3ccccc3)c3cc(F)c(F)cc3c2=O)cc1 | · | · | 8 | · | · | ·
CN(c1ccccc1)c1nc(N)c([N+](=O)[O-])c(NCc2ccccc2)n1 | ? | ? | -23 | -1 | ? | 1
Cc1ccc(C(=O)Cn2nnc3ccccc32)cc1C | 1% | 263% | 40 | 69* | 303% | 140*
Cc1ccc2[nH]c(C(F)(F)F)cc(=O)c2c1 | 9% | -5% | -73* | 14 | -8% | -1
c1ccc(-n2ncc3c(NCc4ccco4)ncnc32)cc1 | ? | · | 87 | 53* | 207% | 85*
CNC(=O)NC(=O)CSc1ccc(S(=O)(=O)N(C)C2CCCCC2)cn1 | -2% | 8% | -14 | · | ? | ·
C/C(=N\NC(=O)c1ccc(Cl)cc1)c1cccnc1 | 5% | 18% | 90 | 29* | 110% | 44
COc1cccc(C2c3[nH]c4ccccc4c3C[C@H]3C(=O)N(C4CC4)CC(=O)N23)c1 (stereo not given in full) | 2% | 1.9µM* | 37 | -3 | 3.3µM* | -6
O=C(CC1C(=O)N(c2ccccc2)C(=O)N1Cc1ccco1)Nc1ccccc1 (stereo not given) | 18% | 15µM* | 14 | -3 | 13% | 30
COc1ccc(C2CC(=O)C(C3NCCc4ccccc43)=C(O)C2n2cncn2)cc1 (stereo not given) | -11% | 66% | 18 | 6 | 17µM* | -5
Cc1ccc(NC(=S)N(CCN2CCOCC2)Cc2ccccc2F)cc1 | 25% | ? | 37 | 4 | -11% | -3
COc1ccc(NC2CCCN(C(=O)CN3CCOC3=O)C2)cc1 (stereo not given) | 18% | ? | 12 | 38* | 63% | 62*
CSc1nsc(SC)c1C(=O)Nc1ccc(C(C)(C)C)cc1 | 6% | ? | 53 | 10 | ? | 53*
CCC1=C2CC[C@H]3C(=O)NC(=O)[C@H]3[C@H]2[C@@]2(Cc3ccccc3)C(=NCC(=O)OC)OC(=O)N2C1=O | 2%[8.37 µM] | 0% | -5 | -5 | 35% | -8
CN(C)S(=O)(=O)c1ccc(N2CCCC2)c(C(=O)NNC(=O)c2ccc(Br)cc2)c1 | -11% | 6% | -37 | · | 6% | ·
Cc1ccc(C(c2nnnn2Cc2ccccc2)N2CC=C(c3ccc(F)cc3)CC2)cc1 (stereo not given) | -3% | 35% | -31 | 1 | ? | 12
CCOC(=O)c1c(NC(=S)NCC2CCCO2)sc(C)c1C (stereo not given) | 8% | 50% | -24 | -1 | 21% | -11
CN1CCN(Cc2c(O)ccc3cc(Br)ccc23)CC1 | -12% | ? | -69* | 1 | -13% | 2
CC(C)Cn1cc(NC(=O)NCc2ccc(Cl)cc2)c2ccccc2c1=O | · | · | -105* | · | · | ·
Cc1nccn1Cc1ccccc1 | -22% | 37% | 0 | 1 | 42% | 15
O=C(OCC(=O)N1CCCC1)c1ccc(O)cc1 | -3% | 47% | 8 | 11 | 34% | 32
SMILES | HCV inh | Pf growth 96h | HCMV inh | Cycloheximide cs | Pf growth 48h | Shiga toxin inh
CCC[C@H]1[C@@H](NC(=O)Nc2ccc(C#N)cc2)CC[C@@]23CCCN2C(=O)CCC[C@@H]13 | · | · | -15 | · | · | ·
CCC(C)(C)C(=O)Nc1nnc(CCc2ccccc2)s1 | 3% | 1% | 151 | 39* | 45% | 80*
CCOc1ccccc1NC(=O)CCCN1C(=S)NC(C)(C)CC1C (stereo not given) | ? | 346% | 20 | -2 | -19% | 16
Cc1ccccc1Cn1c(=O)n(Cc2ccco2)c(=O)c2ccccc21 | 13% | -27% | ? | -2 | -29% | 12
CC1=CC(c2ccc(Cl)cc2)n2nc(N3C(=O)CCC3=O)nc2N1 (stereo not given) | 24% | 82% | · | -4 | -5% | 7
CC(NC(=O)COc1ccccc1)C(=O)N1CCN(c2ccccc2)CC1 (stereo not given) | 8% | ? | 0 | · | ? | ·
CCOC(=O)C1=C(c2ccccc2)NC(=O)NC1c1cc(Cl)c(O)c(OC)c1 (stereo not given) | 10% | 2% | 16 | 20 | -7% | 8
CCc1ccc2nc(N(CCCN(C)C)C(=O)c3ccc(S(=O)(=O)N4CCCc5ccccc54)cc3)sc2c1 | ? | ? | -89* | -1 | ? | -6
CCN(CC)CCC(=O)N1c2ccccc2Sc2ccc(C(F)(F)F)cc21 | · | -85% | -85* | · | -44% | ·
COC(=O)C1=C(c2ccc(F)cc2OCc2ccccc2)C[C@@H]2CC[C@H]1N2C(=O)NCCOc1ccc(OC)cc1 | ? | 3.3µM* | -29 | · | ? | ·
O=C(CCCN1C(=O)/C(=C\c2cccs2)SC1=S)Nc1ccc(C(=O)O)cc1 | 25% | ? | ? | -6 | -8% | -8
Cc1ccc2cc(CN(C(=O)c3cccnc3)C(C)C)c(=O)[nH]c2c1 | -12% | ? | 22 | -1 | 12µM* | -13
CC(=O)Nc1nc2ccc(NC(=O)c3ccco3)cc2s1 | ? | 149% | 73 | 45* | · | 55*
C/C(=N\NC(=O)c1ccc(Cl)cc1)c1cccc(NC(=O)c2cccnc2)c1 | ? | -2% | 50 | 38* | 61% | 45*
COc1cccc(NC(=O)C2(C)CCN2Cc2ccc(SC)cc2)c1 (stereo not given) | · | · | -23 | · | · | ·
Cc1oc(S(=O)(=O)N2CCCCC2)cc1NC(=O)Nc1ccc(F)cc1 | ? | 5.9µM* | -1 | 6 | ? | -2
Cc1ccc2nc(-c3ccccc3)oc(=O)c2c1 | 2% | ? | 24 | 1 | 0% | 14
Nc1cc(N)nc(SCCN2CCCCC2)n1 | 12% | ? | 52 | -2 | -10% | -11
Cc1cc(Oc2cnn(C(C)(C)C)c(=O)c2Cl)cc(C(C)C)c1 | 23% | 8.3µM* | -12 | 2 | 12µM* | 21
FC(F)(F)c1ccccc1NC(=S)NN=C1CCCCCC1 | ? | ? | -20 | 33* | ? | 32
Cc1cc(OCc2cc(C(=O)N(C)CCCN3CCOCC3)no2)cc(C)c1Cl | ? | 11% | 3 | 18 | ? | 27
Cc1sc(NC(=O)C2CSC3(C)CCC(=O)N23)nc1-c1ccc(F)cc1 (stereo not given) | 14µM* | ? | -4 | 1 | ? | -10
CC(C)=CCc1c(O)cc2c(c1O)C(=O)CC(c1ccccc1)O2 (stereo not given) | -12% | · | 15 | · | · | ·

Bioassay records as filed in PubChem BioAssay.
